Source: PubChem BioAssay
CHX counter = counter-screen for Shiga toxin inhibitors: cycloheximide protein synthesis inhibition. max response, %. cell reporter, cycloheximide protein synthesis inhibition counterscreen. AID 2314. hit rate 12% among 300,000; in the data active = max response mostly above about 13%, no sharp cut-off; inactive = mostly below about 14%; note: read at 38.3 µM for the half of the compounds with a filed dose
HCV inhibitor = inhibitors of hepatitis C virus infection; Huh7.5.1 HCVcc-Cre infection, luciferase reporter, 44 h; AID 651820; hit rate 3.4% among 340,000; Potency, µM (titrated, usually from 41.8 µM), usual class: inhibitors
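1,000 cells/well; 4 h culture; + compound; + HCVcc-Cre (~0.5 moi); 44 h; luciferase substrate, RT 15 min; read 15 sec.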
Pf growth 48h = inhibits P. falciparum growth in the first generation, 48 h. P. falciparum luciferase growth in erythrocytes, 48 h. Potency, µM (doses to about 28.7 µM), hits mostly inhibitors. hit rate 5.9% among 310,000. AID 504832
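Parasite viability was followed by luminescence of a genomically integrated firefly luciferase. Cultures held 0.1% parasitemia at 2% hematocrit (final), incubated under 5% CO2 at 37 C.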
Shiga inhibitor = inhibitors of Shiga toxin in Vero cells; Vero cells, Shiga toxin protein synthesis inhibition reporter; inhibition, % at 38.7 µM; hit rate 9.2% among 290,000; AID 2315; in the data active = inhibition mostly above about 28%, no sharp cut-off; inactive = mostly below about 43%
Pf growth 96h = P. falciparum growth inhibition at 96 hour, primary screen for plastid delayed-death inhibitors | P. falciparum luciferase reporter growth, 96 h | AID 504834 | Potency, µM (highest dose often 28.7 µM), usual class: inhibitors | hit rate 6.9% among 320,000
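P. falciparum expressing integrated firefly luciferase grown in erythrocytes (2% hematocrit, 0.05% parasitemia final) with compounds for 96 hours at 37 C, 5% CO2. Growth inhibition read as loss of luminescence after adding luciferase detection reagent.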
AMA1-RON2 inh = inhibitors of Plasmodium falciparum AMA1-RON2 interaction; AlphaScreen AMA1-biotinylated RON2 peptide binding; Potency, µM (top dose mostly 58.2 µM), hits mostly inhibitors; hit rate 0.2% among 360,000; note: nearly all actives have a fitted effect of over 45% in size
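AMA1 (3D7) with his tag at 25 nM final met compounds first, then biotinylated RON2 peptide at 25 nM; detection used donor plus acceptor beads, 10 µg/mL apiece, read by AlphaScreen after 30 min at room temperature.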
Hits are given with their value; . = inactive; ? = inconclusive; / = no result shown; [ ] = another dose, or the depositor's remark. In the library only some 21% were active in any assay of this set; here they are far more common. Unless noted, calls come from the whole dose curve; as a rule, active = well fitted curve in the direction sought with a large enough effect; inconclusive = small, poorly fitted or top-dose-only effect, or another doubt; inactive = no such curve, though single readings can be large; an effect the other way counts as inactive or inconclusive.

SMILES | CHX counter | HCV inhibitor | Pf growth 48h | Shiga inhibitor | Pf growth 96h | AMA1-RON2 inh
COc1cccc(-c2cc(C(=O)Nc3ccn(Cc4ccc(C)cc4)n3)no2)c1 | . | ? | ? | . | . | .
O=C(CCCc1cccs1)Nc1nc2c(s1)CCCC2 | 57 | . | . | 30 | . | .
O=C(c1cccc(F)c1)N1CCN(S(=O)(=O)Cc2ccccc2)CC1 | . | . | 2.9µM | . | . | .
COc1ccc(CCNC(=O)c2ccc(S(=O)(=O)N3CCCCC3)cc2)cc1 | / | ? | ? | / | ? | .
CCOC(=O)/C=C/C(=O)Nc1nccs1 | 15 | . | ? | . | . | .
CSc1nnc(-c2sccc2-n2cccc2)o1 | . | . | ? | . | ? | .
O=C(O)c1ccc(Oc2ccc(S(=O)(=O)c3ccc(C(=O)O)c(C(=O)O)c3)cc2)cc1 | . | . | . | . | ? | .
CC1CCCN(c2sc(S(C)(=O)=O)nc2S(=O)(=O)c2ccc(Cl)cc2)C1 (stereo not drawn) | . | . | ? | . | 13µM | .
CCOC(=O)C1=C[C@@H](C(C)C)N(S(=O)(=O)c2ccc(C)cc2)[C@H]1c1ccc(C(F)(F)F)cc1 | / | / | / | / | / | .
COCCn1c(Cc2cccn2C)nnc1SCC(=O)NCc1ccc2c(c1)OCO2 | . | . | . | . | ? | .
COc1ccccc1Cn1c(-c2ccccc2OC)nc2ccccc21 | . | . | / | . | / | .
CS(=O)(=O)N(CC(=O)Nc1ccc2c(c1)OCCO2)c1ccc2c(c1)OCO2 | 10.3 | . | . | . | / | .
O=C(Nc1ccccc1)N1CCCc2ccccc21 | . | . | . | 26 | ? | .
Cc1ccccc1NC(=S)NCCc1ccccc1 | 15 | . | . | . | . | .
CC(C)OCCCn1c(SCC(=O)Nc2ccccc2C(F)(F)F)nc2nccnc2c1=O | . | . | . | . | . | .
FC(F)(F)c1cnc(COc2ccc(Cl)cc2Cl)c(Cl)c1 | 17 | . | . | 66 | . | .
CN(C)c1ccc(C(=O)n2nnc3ccccc32)cc1 | 57 | . | . | 116 | / | .
COc1cccc(C(=O)COC(=O)c2ccc(NC(=O)c3ccccc3)cc2)c1 | / | ? | / | / | / | .
CCn1c(COc2ccccc2C)nnc1SCC(=O)N1CCN(c2ccccc2)CC1 | . | ? | 10µM | . | ? | .
Cc1ccc(NC(=O)N2CCCc3ccccc32)cc1C | 39 | . | . | 53 | . | .
O=C(c1ccc(NS(=O)(=O)c2cccc(F)c2)cc1)N1CCCC1 | . | . | . | . | . | .
CCCCNC(=O)CSc1nc2ccccc2c(=O)n1C1CCCC1 | . | ? | 13.1µM | . | . | .
COc1cccc(-c2nnc(Nc3nc4c(F)cccc4s3)o2)c1 | . | . | . | 81.9 | ? | .
CC(=O)NCC(=O)N1CCCC(C(=O)c2ccc(-c3ccccc3)c(F)c2)C1 (stereo not drawn) | . | . | . | . | ? | .
CC(=O)c1ccc(NC(=O)c2cccc(S(=O)(=O)N3CCN(C)CC3)c2)cc1 | 41 | . | ? | 104 | ? | .
O=C(O)Cc1ccc(N2N=C(c3ccccc3)CC2=O)cc1 | / | / | / | / | / | .
c1ccc(-n2ncc3cccnc32)cc1 | . | . | . | . | . | .
CN(C)S(=O)(=O)N1CCC(Oc2ccc(C(=O)NCC(C)(C)CO)cc2)CC1 | . | . | . | . | 1.7µM | .
CN(C)S(=O)(=O)c1ccc(N2CCCC2)c(C(=O)NCC2CCCCC2)c1 | . | 8.9µM | 9.3µM | . | ? | .
